This is a sample that favours compounds with a hit; in the whole collection about 6.5% have one here.
LASV entry inh = qHTS for Inhibitors of binding or entry into cells for Lassa Virus; AID 540256, 2011; Lassa virus pseudotype entry inhibition, cell reporter; 1.2% of 300,000 active; Potency, µM (highest dose often 37.9 µM), inactives show top-dose activity change, negative = inhibition, most hits filed as inhibitors; calls by dose curve; tested in HEK293 cells; note: potency is the fitted concentration of half-maximal effect; nearly all actives have a fitted effect of over 50% in size
HCMV inh = qHTS Assay for inhibitors of the human cytomegalovirus (HCMV). HFF cells, HCMV-luciferase reporter, 72 h; stronger effect = lower value. activity change, negative = inhibition, % at 57.5 µM. 4.5% of 410,000 active; in the data active = activity change below about -60%; inconclusive = no clear call, values can overlap the other calls; inactive = above about -39%
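Two compound doses tested in HFFs infected with HCMV-luciferase, MOI 1 PFU/cell, 72 h at 37C. Lysate luminescence read with OneGlo; data normalized against buffer-only and 10uM Salinomycin inhibitor controls.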
Vaccinia mCherry = qHTS for Stage-Specific Inhibitors of Vaccinia Orthopoxvirus: mCherry Reporter Primary qHTS | Potency, µM (top dose mostly 36.5 µM), without a hit: top-dose activity change, negative = inhibition, most hits filed as inhibitors | 0.63% of 310,000 active | Vaccinia virus mCherry reporter infection, fluorescence | AID 720579, 2013; calls by dose curve; tested in A549 cells; note: potency is the fitted concentration of half-maximal effect; nearly all actives have a fitted effect of over 35% in size
VACV Venus inh = qHTS for Stage-Specific Inhibitors of Vaccinia Orthopoxvirus: Venus Reporter Primary qHTS; Vaccinia virus Venus reporter expression, fluorescence; Potency, µM (doses to about 36.5 µM), for inactives: top-dose activity change, negative = inhibition, most hits filed as inhibitors; 0.46% of 330,000 active; calls by dose curve; tested in A549 cells; note: potency is the fitted concentration of half-maximal effect; nearly all actives have a fitted effect of over 30% in size
FMDV antiviral = High Throughput Screening for Foot and Mouth Disease Virus Antivirals; FMDV antiviral cell-based qHTS; Potency, µM (series often up to 57.9 µM), without a hit: at the highest dose activity change, negative = inhibition, hits mostly inhibitors; 1.2% of 410,000 active; AID 1159524, 2015; calls by dose curve; tested in HEK293T cells; note: read-out not given here; potency is the fitted concentration of half-maximal effect; nearly all actives have a fitted effect of over 45% in size
Marburg entry inh = qHTS for inhibitors of binding or entry into cells for Marburg Virus | Marburg virus pseudotyped entry inhibition, cell reporter | 1.8% of 300,000 active | Potency, µM (titrated, usually from 37.8 µM), for inactives: top-dose activity change, negative = inhibition, actives largely listed as inhibitors; calls by dose curve; tested in HEK293 cells; note: potency is the fitted concentration of half-maximal effect
* marks the source's active call; other numbers are inactive results; i = inactive; u = inconclusive; x = not tested or not shown; + = active, no number; ! = not confirmed by another sample; [ ] = dose if it differs, or a comment. % is set by controls: 0 for no effect and ±100 for the full control effect.

SMILES | LASV entry inh | HCMV inh | Vaccinia mCherry | VACV Venus inh | FMDV antiviral | Marburg entry inh
Cc1noc(C)c1COc1ccccc1C(=O)N1CCN(S(=O)(=O)c2cccc(Cl)c2)CC1 | -3% | 4 | i | -15% | -24% | -30%
Cc1ccccc1CN(C)CCS(=O)(=O)c1cc(Cl)ccc1Cl | 14%[46.1 µM] | -29 | 5µM* | u | -16% | -25%[46.1 µM]
Cc1nc(N/N=C/c2ccc(O)cc2O)cc(N2CCOCC2)n1 | u | u | 1.1µM* | u | -9% | 2.8µM*
O=C(Nc1nc2ccc(F)cc2s1)C1CCN(S(=O)(=O)c2cc([N+](=O)[O-])ccc2Cl)CC1 | u | -6 | u | u | 20µM* | u
Cc1ccc(CN2C(=O)c3ccccc3Sc3ccc(C(=O)NCc4ccco4)cc32)cc1 | u | -66* | -15% | -7% | 6% | x
Cc1ccc2oc3c(c(=O)c2c1)C(c1ccc(O)cc1)N(c1nc(C)c(C)s1)C3=O (stereo not given) | 5%[46.1 µM] | 5 | -7% | 8% | -14% | u
CCc1ccc(C(=O)Nc2ccc(OC)c(S(=O)(=O)N3CCOCC3)c2)cc1 | -23% | -89* | -25% | -20% | u | 2%[46.1 µM]
CC[C@@]1(C(=O)OC)N[C@H](CN(C)C(=O)NC(C)C)[C@@H]2C(=O)N(C)C(=O)[C@@H]21 | x | 2 | 1% | -15% | -14% | x
Cc1nc(C(=O)N2CCCC(N3CCN(c4ccc(F)cc4)CC3)C2)cs1 (stereo not given) | x | -19 | u | -3% | -23% | x
OC[C@@H]1CN(Cc2ccc(-c3ccccc3)cc2)C[C@H](n2cnc3c(NCc4ccco4)ncnc32)O1 | x | -90* | 13% | -23% | 32µM* | x
CCS(=O)(=O)c1ncc(Cl)c(C(=O)Nc2ccc(S(=O)(=O)N(C)c3ccccc3)cc2)n1 | u | -101* | -28% | 14µM*! | 22µM* | 11µM*
CCOc1ccc(NCc2cccn2-c2nnc(N3CCC(C(=O)NCc4ccc(C)cc4)CC3)s2)cc1 | x | -76* | u | u | u | u
COc1ccc(C=NNc2nc3ccccc3s2)cc1 | u | 15 | u | 6% | -61% | 7.1µM*
Cc1cccc(C)c1-n1nnnc1C1(C)CCC(=O)N1Cc1cccc(C(F)(F)F)c1 (stereo not given) | x | -11 | -8% | -10% | -13% | x
COc1cccc(CNC(=O)c2ccc3c(c2)c(C)c(C)n3Cc2ccccc2)c1OC | u | u | -12% | -5% | -5% | x
Cc1ccc(N(Cc2ccccc2)C(=O)c2cc(S(=O)(=O)N3CCOCC3)ccc2F)cc1 | u | u | -27% | -10% | 68% | u
COc1ccc(C)cc1NC(=O)CSc1nnc(COc2ccc(Cl)cc2)n1Cc1ccco1 | -21% | -84* | x | x | -28% | u
O=C(COC(=O)c1cccc2c1C(=O)c1ccccc1C2=O)NC1CCCCC1 | u | u | -28% | u | u | u
CC(C)(C)c1ccc(/C=N/NC(=S)NCc2ccccc2)cc1 | 0.26µM* | -24 | -10% | -18% | -5% | 1%
C=C[C@H](C)[C@](C)(O)c1ccccc1 | x | x | x | x | x | 19%[14.2 µM]
CCC1(C)Cc2c(sc3nc(SC)nc(NCCN(C)C)c23)CO1 (stereo not given) | -11% | -108* | x | x | -14% | u
O=C(C1CCC1)N1CCN(S(=O)(=O)c2ccc(F)cc2)CC1 | -1% | 2 | -14% | -7% | -17% | 17%
Cc1ccc2c(c1)c(N=NC(N)=S)c(O)n2Cc1ccccc1 | -14% | -5 | 0.89µM* | 1µM* | -6% | u
S=C1SCN(Cc2cccnc2)CN1Cc1cccnc1 | u | -95* | -21% | -13% | u | u
O=C(Nc1ccnn1C1CCN(Cc2ccc(F)cc2)CC1)C1CC1 | x | u | x | x | 13% | x

Bioassay records: PubChem, National Center for Advancing Translational Sciences (NCATS)
